Experimental data as given in PubChem BioAssay (NCI).
About 83,000 compounds went through this panel and 20% of them were active in at least one assay; those are over-represented in the sample as a whole.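 Cells were grown in 96-well plates and exposed to the test compound at a single concentration for 48 hours; results are reported as percent growth, with values below 10 considered active.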 Active and inactive are the calls of the source.

How the values were obtained:
Assay in all cases: NCI-60 one-dose screen, 48 h (100 = growth as untreated, 0 = no growth, -100 = all killed)
Conditions in all cases: 10 µM unless noted
T-47D breast = system: T-47D breast
BT-549 breast = system: BT-549 breast
MDA-MB-435 melanoma = system: MDA-MB-435 melanoma
SW-620 colon = system: SW-620 colon
MCF7 breast = system: MCF7 breast
HCT-116 colon = system: HCT-116 colon
HCC-2998 colon = system: HCC-2998 colon
KM12 colon = system: KM12 colon

Measured: growth

COc1cc2c(/C=C3/C(=O)Nc4ccc(O)cc43)c(Cl)n(Cc3cc(OC)c(OC)c(OC)c3)c2cc1C
inactive: T-47D breast 23.5% | SW-620 colon 19.3% | HCT-116 colon 18.1% | HCC-2998 colon 85.5% | KM12 colon 16.3%
active: BT-549 breast -7.31% | MDA-MB-435 melanoma 2.91% | MCF7 breast 3.36%

CC12CCC3C(CCC4CC(O)CCC43C)C1C/C(=C/O)C(=O)O2 (stereo not drawn)
inactive: T-47D breast 106% | BT-549 breast 109% | MDA-MB-435 melanoma 111% | SW-620 colon 102% | MCF7 breast 102% | HCT-116 colon 104% | HCC-2998 colon 103% | KM12 colon 97.8%

CC(C)(C)C(=O)Nc1nc2c(s1)CCc1ccn(S(=O)(=O)c3ccccc3)c1-2
inactive: T-47D breast 66.6% | BT-549 breast 94.5% | MDA-MB-435 melanoma 108% | SW-620 colon 101% | MCF7 breast 85.9% | HCT-116 colon 78.7% | HCC-2998 colon 100% | KM12 colon 89.8%

Nc1nc2ccc(CNc3ccc(C(=O)NC(CC(=O)O)C(=O)O)cc3)cc2c(=O)[nH]1 (stereo not drawn)
inactive: T-47D breast 84.7% | BT-549 breast 74.3% | MDA-MB-435 melanoma 40.4% | SW-620 colon 31.8% | MCF7 breast 27.2% | HCT-116 colon 16.8% | HCC-2998 colon 45.1% | KM12 colon 29.8%

C=C1c2c(Cl)ccc(O)c2C(O)=C2C(=O)[C@]3(O)C(O)=C(C(N)=O)C(=O)[C@@H](N(C)C)[C@@H]3[C@@H](O)[C@H]12
active: BT-549 breast -19.7% | HCT-116 colon 2.75% | HCC-2998 colon 8.18% | KM12 colon 1.27%
inactive: T-47D breast 21.8% | MDA-MB-435 melanoma 12.7% | SW-620 colon 16.4% | MCF7 breast 29.8%

CCCCOc1c(N)cccc1C(=O)OCCN(CC)CC
inactive: T-47D breast 93.3% | BT-549 breast 93.6% | MDA-MB-435 melanoma 111% | SW-620 colon 102% | MCF7 breast 103% | HCT-116 colon 79.2% | HCC-2998 colon 90.2% | KM12 colon 102%

COCCNC(C(=O)c1ccccc1)c1ccccc1 (stereo not drawn)
inactive: T-47D breast 92.1% | BT-549 breast 97.6% | MDA-MB-435 melanoma 103% | SW-620 colon 101% | MCF7 breast 95.3% | HCT-116 colon 99.9% | HCC-2998 colon 107% | KM12 colon 104%

C=C1C(=O)O[C@H]2[C@H]1CC/C(COC(=O)CCCC(=O)OC/C1=C/CC[C@@]3(C)O[C@H]3[C@H]3OC(=O)C(=C)[C@@H]3CC1)=C\CC[C@@]1(C)O[C@@H]21
active: BT-549 breast -4.94% | MDA-MB-435 melanoma 4.28% | SW-620 colon -35.9% | MCF7 breast 8.68% | HCT-116 colon -53%
inactive: T-47D breast 14.9% | HCC-2998 colon 64.9% | KM12 colon 26%

Cc1c(F)cccc1NC(=O)c1sc2nc3c(cc2c1N)CCCCC3
active: MDA-MB-435 melanoma 9.59%
inactive: T-47D breast 63.6% | BT-549 breast 73.6% | SW-620 colon 25% | MCF7 breast 14.8% | HCT-116 colon 49.8% | HCC-2998 colon 75.8% | KM12 colon 34.8%

O=C(Nc1ccc(-n2ccc3c(NC(=O)c4ccccc4)nccc32)cc1)Nc1ccc(Cl)c(Cl)c1
active: MDA-MB-435 melanoma -58.9% | SW-620 colon -64.6% | MCF7 breast -91.9% | HCT-116 colon -94.5% | HCC-2998 colon -57.6% | KM12 colon -49.1%
inactive: T-47D breast 20.7% | BT-549 breast 40.3%

Nc1nc(Cl)cc(NCCCCNc2cc(Cl)nc(N)n2)n1
inactive: T-47D breast 108% | BT-549 breast 99.9% | MDA-MB-435 melanoma 124% | SW-620 colon 112% | MCF7 breast 109% | HCT-116 colon 102% | HCC-2998 colon 103% | KM12 colon 113%

COc1ccc2c(c1)OC(N(C(C)=O)C(C)=O)=C(C#N)C2c1ccc(F)cc1 (stereo not drawn)
inactive: T-47D breast 42% | BT-549 breast 38.1% | SW-620 colon 20.9% | MCF7 breast 17.8% | HCT-116 colon 25.5% | HCC-2998 colon 59.2% | KM12 colon 25.6%
active: MDA-MB-435 melanoma -29.2%

O=C(Nc1ccc(-n2ccc3c(NC(=O)c4ccccc4)ncnc32)cc1)c1cccc(C(F)(F)F)c1
inactive: T-47D breast 57.8% | BT-549 breast 51.9% | MDA-MB-435 melanoma 38.3% | SW-620 colon 29.1% | MCF7 breast 36.4% | HCT-116 colon 22.3% | HCC-2998 colon 59.8% | KM12 colon 30%

Cc1ccc(NC(=O)CN2CCOCC2)cc1Cl
inactive: T-47D breast 88.7% | BT-549 breast 77% | MDA-MB-435 melanoma 100% | SW-620 colon 98.5% | MCF7 breast 91.8% | HCT-116 colon 80.5% | HCC-2998 colon 96.8% | KM12 colon 103%

COC(=O)c1oc2c(C(C)=O)c(OCCCN(C)C)ccc2c1C
inactive: T-47D breast 103% | BT-549 breast 215% | MDA-MB-435 melanoma 107% | SW-620 colon 106% | MCF7 breast 148% | HCT-116 colon 53.9% | HCC-2998 colon 116% | KM12 colon 100%

C/C(=N/NC(=O)Cn1c2ccccc2c2ccncc21)c1cccs1
inactive: T-47D breast 96.4% | BT-549 breast 104% | MDA-MB-435 melanoma 110% | SW-620 colon 103% | MCF7 breast 102% | HCT-116 colon 100% | HCC-2998 colon 96.9% | KM12 colon 101%

CN(C)CCS(=O)(=O)Nc1cc(-c2ccc3ncnc(Nc4ccc(F)c(Cl)c4)c3c2)cnc1Cl
active: T-47D breast -27% | BT-549 breast -17.9% | MDA-MB-435 melanoma -47.6% | SW-620 colon -22.7% | MCF7 breast 8.88% | HCT-116 colon -21.5% | HCC-2998 colon -83.7% | KM12 colon -56.3%

O=c1c(-c2ccc3c(c2)OCO3)coc2c(CO)c(O)ccc12
inactive: T-47D breast 19.2% | MDA-MB-435 melanoma 49.9% | SW-620 colon 38.1% | MCF7 breast 20.6% | KM12 colon 26.8%
active: BT-549 breast -43% | HCT-116 colon -8.96% | HCC-2998 colon 4.46%

CN(C)c1ccc(/C=c2\s/c(=C\C(=O)C(C)(C)C)[nH]c2=O)cc1
inactive: T-47D breast 81.4% | BT-549 breast 97.3% | MDA-MB-435 melanoma 89.3% | SW-620 colon 101% | MCF7 breast 86.7% | HCT-116 colon 91.2% | HCC-2998 colon 107% | KM12 colon 81.9%

O=c1c2ccccc2sc2c(NCCCNCCO)nc3ccccc3c12
active: MDA-MB-435 melanoma 5.01% | SW-620 colon -62.4% | MCF7 breast -72.9% | HCT-116 colon -57.5% | HCC-2998 colon -49.2% | KM12 colon 6.31%
inactive: T-47D breast 65.9% | BT-549 breast 72.3%

O=C(Nc1cccc(-n2ccc3c(NC(=O)c4ccccc4)nccc32)c1)c1cccc(C(F)(F)F)c1
inactive: T-47D breast 55.8% | SW-620 colon 20.2% | MCF7 breast 19% | HCC-2998 colon 31.8%
active: BT-549 breast -6.35% | MDA-MB-435 melanoma 1.38% | HCT-116 colon 1.3% | KM12 colon -3.3%

C#C[C@@]1(O)[C@@H](CO)O[C@@H](n2cc(Br)c3c(Cl)ccnc32)[C@@H]1O
active: T-47D breast -17.8% | MCF7 breast 1.48%
inactive: BT-549 breast 22.6% | MDA-MB-435 melanoma 56.7% | SW-620 colon 14.5% | HCT-116 colon 23.1% | HCC-2998 colon 37% | KM12 colon 65%

Nc1c(C(=O)O)[nH]c(=O)[nH]c1=O
inactive: T-47D breast 104% | BT-549 breast 107% | MDA-MB-435 melanoma 108% | SW-620 colon 108% | MCF7 breast 95.6% | HCT-116 colon 96.8% | HCC-2998 colon 105% | KM12 colon 106%

Cc1cc(N2CCOCC2)nc(N(CCNc2ccnc3cc(Cl)ccc23)Cc2ccco2)n1
inactive: BT-549 breast 30.2% | MDA-MB-435 melanoma 26.6% | SW-620 colon 50.5% | MCF7 breast 40.6% | HCT-116 colon 14.5% | HCC-2998 colon 62.9% | KM12 colon 44.8%
active: T-47D breast -6.08%

CC(=O)c1ccc2c(c1)C1C=CCC1[C@H](c1cc3c(cc1Br)OCO3)N2 (stereo partly drawn)
active: MDA-MB-435 melanoma -27.2% | HCC-2998 colon 7.12%
inactive: T-47D breast 36.2% | BT-549 breast 44.6% | SW-620 colon 21.2% | MCF7 breast 14.1% | HCT-116 colon 14.9% | KM12 colon 17%

O=c1c2ccccc2sc2c(N3CCCC3)nc3ccccc3c12
inactive: T-47D breast 81.2% | BT-549 breast 111% | MDA-MB-435 melanoma 112% | SW-620 colon 95% | MCF7 breast 65.8% | HCT-116 colon 78% | HCC-2998 colon 107% | KM12 colon 85.5%

C=C1C(=O)O[C@H]2[C@H]1CC/C(COC(=O)n1ccnc1C)=C\CC[C@@]1(C)O[C@@H]21
inactive: T-47D breast 85% | BT-549 breast 97.3% | MDA-MB-435 melanoma 99.5% | SW-620 colon 85% | MCF7 breast 87.8% | HCT-116 colon 89% | HCC-2998 colon 103% | KM12 colon 103%

NC(=NCCCOc1ccc(F)cc1)Nc1ccc(Cl)c(Cl)c1
active: HCC-2998 colon -45.7%
inactive: T-47D breast 29.2% | BT-549 breast 91.2% | MDA-MB-435 melanoma 79% | SW-620 colon 60.4% | MCF7 breast 18.1% | HCT-116 colon 45.6% | KM12 colon 76.5%

CN1CCN(Cn2nc(-c3cc(F)c(Cl)cc3Cl)n(/N=C/c3ccc(N(C)C)cc3)c2=S)CC1
inactive: T-47D breast 93.7% | BT-549 breast 67.1% | SW-620 colon 70.5% | MCF7 breast 112% | HCT-116 colon 82.1% | HCC-2998 colon 98% | KM12 colon 88.8%
active: MDA-MB-435 melanoma -7.65%

Cc1cn(-c2cc(C(=O)Nc3cccc(-n4ccc5c(NC(=O)c6ccccc6)nccc54)c3)cc(C(F)(F)F)c2)cn1
active: MDA-MB-435 melanoma -14.9% | MCF7 breast 7.18% | HCT-116 colon -78.6% | KM12 colon -25.6%
inactive: T-47D breast 62.5% | BT-549 breast 27.9% | SW-620 colon 13.4% | HCC-2998 colon 12.7%

CC1(C)CC(=O)C2=C(C1)OC1=C(C(=O)CC(C)(C)C1)C2c1ccc(OCc2cn(-c3ccc(F)cc3F)nn2)cc1
inactive: T-47D breast 98.5% | BT-549 breast 110% | MDA-MB-435 melanoma 92.4% | SW-620 colon 118% | MCF7 breast 87.2% | HCT-116 colon 91.9% | HCC-2998 colon 122% | KM12 colon 90.2%
